Shown are actives, neighbours in structure and some others; about 4.7% of the full set was active somewhere.
SKKanGAS inh: SKKanGAS growth inhibition. actives 1.3% (n = 300,000). AID 1662. inhibition, % at 7.5 µM. S. pyogenes SKKanGAS, kanamycin growth, BacTiter-Glo, 6 h;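 active means mean replicate score, as percent of positive control median, at least 50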;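 further: strain carries kanamycin resistance gene driven by streptokinase promoter and grows in 40 µg/ml kanamycin; loss of luminescence reflects streptokinase promoter inhibition or plain growth inhibition; 0% = median of DMSO wells and 100% = positive control at its reference dose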
tim10-1 inh: inhibits growth of tim10-1 mutant yeast | S. cerevisiae tim10-1 ts strain growth, BacTiter-Glo, 24 h | inhibition, % at 20 µM | actives 2.2% (n = 330,000);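 active means inhibition of at least 40%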;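 further: mutant grown at 25 °C; 0% = DMSO wells with yeast and 100% = wells holding no yeast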
TIM10 inh: growth inhibitors of TIM10 yeast strain | S. cerevisiae TIM10 strain growth, BacTiter-Glo luminescence, 24 h | inhibition, % at 10 µM | actives 1.4% (n = 330,000) | AID 463195;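 active means inhibition of 40% or more at the single tested concentration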;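 further: wild-type TIM10 isogenic control strain grown at permissive 25 °C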
ATG4B inhibitor: ATG4B (human) cysteine protease inhibition; AID 504462; inhibition, % at 8.33 µM; actives 0.51% (n = 340,000); ATG4B cleavage of LC3-PLA2, NBD-HPC fluorescence, 1 h; Q9Y4P1; in the data active means inhibition above about 40%
Target sequence (Q9Y4P1 whole entry, looked up): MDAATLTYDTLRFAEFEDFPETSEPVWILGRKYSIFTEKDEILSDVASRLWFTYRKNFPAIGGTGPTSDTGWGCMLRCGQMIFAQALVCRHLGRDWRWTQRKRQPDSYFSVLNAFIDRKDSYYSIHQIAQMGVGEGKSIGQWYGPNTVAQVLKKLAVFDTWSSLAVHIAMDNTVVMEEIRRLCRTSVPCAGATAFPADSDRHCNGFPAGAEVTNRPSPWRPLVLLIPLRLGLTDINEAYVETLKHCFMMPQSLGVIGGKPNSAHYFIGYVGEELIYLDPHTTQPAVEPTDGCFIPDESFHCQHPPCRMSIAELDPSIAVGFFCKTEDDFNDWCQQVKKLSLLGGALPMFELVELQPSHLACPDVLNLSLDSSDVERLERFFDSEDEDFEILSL
PfHsp90 yeast 2: growth inhibition of yeast expressing Plasmodium Hsp90; actives 0.32% (n = 310,000); S. cerevisiae expressing PfHsp90, BacTiter-Glo ATP, 48 h; yeast lacking PDR1 and PDR3 efflux regulators; inhibition, % at 9.4 µM;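 active means every replicate shows inhibition above about 80%, whatever the replicate mean, limit read from the data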;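 further: 0% = DMSO neutral controls and 100% = 20 µM radicicol positive controls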
tim23-1 inh: inhibits growth of tim23-1 mutant yeast; S. cerevisiae tim23-1 growth, BacTiter-Glo luminescence, 24 h; inhibition, % at 20 µM; actives 1.3% (n = 330,000); AID 463212;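 active means growth inhibition of the mutant yeast at or above 50%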;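 further: temperature-sensitive mutant grown at 25 °C; plate controls were DMSO-treated mutant yeast for no effect and medium wells lacking yeast for full effect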
tim10-1 conf: confirmation of tim10-1 mutant yeast growth inhibitors. shares compounds with tim10-1 inh. S. cerevisiae tim10-1 ts strain growth, BacTiter-Glo, 24 h. inhibition, % at 20 µM. actives 56% (n = 7,400). AID 463213;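 active means inhibition of yeast growth at or above a set limit in either of two repeat tests at 20 µM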;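 further: tim10-1 mutant grown at permissive 25 °C to find synthetic lethal compounds; 0% = DMSO yeast wells and 100% = medium wells without yeast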
tim10 confirm: confirmation of TIM10 yeast growth inhibitors; shares compounds with TIM10 inh; S. cerevisiae tim10 strain growth, BacTiter-Glo luminescence, 24 h; inhibition, % at 10 µM; actives 63% (n = 4,600); AID 463215;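 active means inhibition of yeast growth at or above a set limit in either of two replicates at 10 µM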;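 further: this counterscreen used the strain with wild-type TIM10; 0% = yeast with DMSO and 100% = medium wells lacking yeast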
tim23-1 confirm: confirmation of tim23-1 mutant yeast growth inhibitors. AID 463218. S. cerevisiae tim23-1 growth, BacTiter-Glo luminescence, 24 h. shares compounds with tim23-1 inh. inhibition, % at 20 µM. actives 83% (n = 4,400);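 active means inhibition above about 39% in either of two replicate wells at 20 µM, limit read from the data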;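 further: temperature-sensitive tim23-1 mutant grown at 25 °C; 0% = DMSO wells with yeast and 100% = medium wells without yeast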
Numbers without * were called inactive; x = no result given.

SMILES	SKKanGAS inh	tim10-1 inh	TIM10 inh	ATG4B inhibitor	PfHsp90 yeast 2	tim23-1 inh	tim10-1 conf	tim10 confirm	tim23-1 confirm
COc1ccc(-n2ncc(Cl)c(Cl)c2=O)cc1	-4	-1	-15	1	x	-1	x	x	x
N#C/C(=C\c1ccccn1)c1nc2ccccc2s1	-12	83*	78*	-1	-6	65*	87*	82*	34
CNCCNC[C@H](Cc1cccc2ccccc12)NCCc1ccccc1	x	-5	-3	-11	-12	-16	x	x	x
CCOC(=O)C1=C(C)N=C2SC(C(=O)OC)=CC(=O)N2C1c1ccc(OC)cc1 (stereo not given)	1	69*	71*	1	-6	75*	78*	75*	60*
CCOC(=O)c1cc(C(=O)NC(C)c2ccccc2)c(=O)[nH]c1C (stereo not given)	-3	9	3	3	-20	4	x	x	x
C/C(=N\Nc1nc2c(s1)CCCC2)c1ccc(Cl)cc1	12	61*	50*	17	-4	58*	47*	24	63*
Cn1c(-c2c(N)n(-c3ccccc3)c3nc4ccccc4nc23)nc2ccccc21	-19	x	x	7	-6	x	x	x	x
CCc1cc(C(=O)c2ccccc2)c(N)s1	-13	12	-1	-5	1	30	x	x	x
CC(=O)Oc1ccc2c(=O)c(-c3nc4ccccc4s3)coc2c1	10	69*	86*	11	x	65*	24	49*	72*
CCN1CCN(C(CNS(=O)(=O)c2ccc(C)cc2)c2ccccc2)CC1 (stereo not given)	5	-10	4	8	11	-18	x	x	x
N/C(=N\OC(=O)c1ccoc1)c1ccc(Br)cc1	-2	59*	71*	-3	20	81*	54*	64*	84*
O=C(/C(=C/c1ccccc1)n1cncn1)c1ccc(Cl)cc1Cl	-6	80*	82*	-2	8	92*	82*	-4	91*
Cc1nn2c(N3CCOCC3)cc(C(C)(C)C)nc2c1-c1ccccc1	-1	-8	-5	-6	-11	-1	x	x	x
CSC1=N/C(=C\c2ccc(Cl)cc2)C(=O)N1N(C)C	11	-17	-43	6	12	24	x	x	x
CCOC(=O)/C=C/C(=O)Nc1ccc(Oc2ccccc2)cc1	-5	50*	33	-7	x	55*	49*	x	66*
N/C(Cc1ccc([N+](=O)[O-])cc1)=N\OC(=O)CC1CCCCC1	0	65*	86*	11	8	79*	64*	92*	83*
NC(=O)C1CCN(C2CC(=O)N(c3cccc(F)c3)C2=O)CC1 (stereo not given)	-10	22	3	9	-58	28	x	x	x
CCc1ccc2nc(N3CCN(C(=O)C(C)(C)C)CC3)sc2c1	-3	15	-7	-5	19	22	x	x	x
CCCCCCCCn1c2c(c(=N)c3ccccc31)CCC2	3	60*	25	-2	14	66*	51*	x	63*
Cc1ccc(C(=O)NC(=S)N(C)Cc2ccccc2)cc1	-8	23	8	8	-3	0	x	x	x
Fc1nc(F)c(F)c(NCCCNc2c(F)c(F)nc(F)c2F)c1F	-10	54*	55*	-4	-5	66*	76*	45*	81*
CCCNC(=O)c1nnsc1S(=O)c1ccc(Cl)cc1 (stereo not given)	17	91*	83*	-3	105*	82*	87*	96*	91*
O=C(NC(=S)Nc1ccc(Br)cc1)C1CCCCC1	1	8	6	-2	6	6	x	x	x
CCc1c(C)c(C#N)c2nc3ccccc3n2c1NCCN(C)C	1	63*	58*	-2	17	59*	56*	34*	65*
CSCc1c(C(=O)OCC(=O)c2ccc[nH]2)oc2ccccc12	x	51*	67*	46*	x	59*	19	63*	74*
SMILES	SKKanGAS inh	tim10-1 inh	TIM10 inh	ATG4B inhibitor	PfHsp90 yeast 2	tim23-1 inh	tim10-1 conf	tim10 confirm	tim23-1 confirm
CCOC(=O)c1ccccc1OC(=O)CS(=O)c1ccccc1[N+](=O)[O-] (stereo not given)	2	28	5	8	-5	36	x	x	x
Cc1ccccc1OCC(=O)NC(=S)Nc1cccc2cc(O)ccc12	9	57*	25	38	-12	63*	55*	x	49*
COC(=O)c1cnn2c3c(c(C)nc12)CCCC3	-3	21	11	4	7	10	x	x	x
N#C/C(=C\c1cc2c(cc1Br)OCO2)C(=O)NCC1CCCO1 (stereo not given)	0	67*	65*	-1	-5	87*	67*	72*	78*
O=C(Nc1ccc(F)cc1)c1ccc(S(=O)(=O)N2CCCC2)cc1	-5	19	-17	-6	-11	21	x	x	x
CCOc1ccccc1NC(=S)NCCc1ccc(F)cc1	-1	20	15	2	-19	33	x	x	x
Cc1cc(OCC(=O)O/N=C(\N)c2ccccc2)cc(C)c1Cl	-19	64*	36	31	25	73*	49*	x	80*
CCSc1oc(-c2ccccc2)nc1S(=O)(=O)c1ccccc1	1	5	7	-2	-20	32	x	x	x
O=C(c1cc(-c2ccccc2)on1)N1CCCc2ccccc21	-11	30	32	20	-6	39	x	x	x
Clc1cccc(N/N=C(\Cc2nc3ccccc3[nH]2)c2ccccc2)c1	91*	40*	56*	23	0	64*	-12	8	14
COCC(=O)NC1CC(C)(C)Cc2c1cnn2-c1ccc(F)cc1 (stereo not given)	-2	14	0	8	-6	6	x	x	x
CCc1ccc(NSc2ccccc2[N+](=O)[O-])cc1	76*	54*	36	18	-8	52*	43*	x	58*
CC1=C(C(=O)OCc2ccccc2)C(c2ccc(C#N)cc2)NC(=O)N1CCCC(=O)O (stereo not given)	3	-10	4	-2	-5	-5	x	x	x
CCCn1c(=O)c2c(nc3n2CCCN3CCc2ccc(OC)c(OC)c2)n(C)c1=O	-2	19	6	-7	-22	16	x	x	x
CC1=C(C)/C(=N\OS(=O)(=O)c2ccccc2)C=CC1=O	1	94*	95*	-10	106*	50*	93*	9	94*
CCOC(CNc1cc(C)nc2c(-c3ccccc3OC)c(C)nn12)OCC	5	24	16	0	42	14	x	x	x
